This is an account of results in PubChem BioAssay (NCATS).

Inconclusive results are not listed. Entries that show only a call come without a potency. Activity calls are given as the source filed them. Calls come from the whole dose curve; as a rule, active = well fitted inhibition curve with a large enough effect; inconclusive = small, poorly fitted or top-dose-only effect; inactive = flat fitted curve, though single readings scatter.

This assay relates to Zika virus NS2B-NS3 protease. Put plainly: Primary screen GU AMC qHTS for Zika virus inhibitors (AID 1347154). Note: nearly all actives have a fitted effect of over 70% in size. Conditions: Zika NS2B-NS3 unlinked protease, AMC fluorogenic substrate; series mostly up to 54.1 µM. The method, boiled down: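 Unlinked Zika NS2B hydrophilic domain–NS3 protease complex at 25 nM in 10 mM Tris-HCl pH 8.0, 0.01% Tween 20, with an AMC peptide substrate. Fluorescence change (340/450 nm) over 15 min at room temperature, normalized to controls, fitted to 4-parameter Hill.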
On the technique in general: qHTS replaces the single test concentration by a dilution series.
In the case of `C[C@@H]1CC[C@@]2(OC1)O[C@H]1C[C@H]3[C@@H]4CC[C@H]5C[C@@H](O)CC[C@]5(C)[C@H]4CC(=O)[C@]3(C)[C@H]1[C@@H]2C`, the activity change, negative = inhibition was -4.75% [at 4.99 µM] (inactive). For the molecule `NCCNCCNCCN`, the Potency entry was “inactive”.

As for `O=C1OC(OC(=O)c2cccnc2Nc2cccc(C(F)(F)F)c2)c2ccccc21` (centres undefined), the Potency result is “inactive”.

As to `C[C@H](N)[C@H](O)c1cccc(O)c1`, the Potency entry was “inactive”. The same measure, in the same setting: to `CC(C)(C)NCC(O)COc1ccc(NC(=O)NC2CCCCC2)cc1` (centres undefined) belongs “inactive”. For `NC(=O)N/N=C/c1ccc([N+](=O)[O-])o1`, the Potency entry is “inactive”. Same read-out and setting: then `CC1(C)OC(=O)NC1=O`, with “inactive”; and `CCCCN(CCCC)CCCOC(=O)c1ccc(N)cc1`, with “inactive”. On the same count and under the same terms, to `Cc1cccc(C)c1NC(=O)CN(CC(=O)O)CC(=O)O` belongs “inactive”; to `Cn1cc[nH]c1=S`, “inactive”; to `O=c1[nH]cnc2c1ncn2[C@@H]1O[C@H](CO)[C@@H](O)[C@H]1O`, “inactive”. On the same count and under the same terms, then `CC(=O)CCC(=O)O`, with “inactive”.

Turning to `N[C@@H](CSSC[C@H](N)C(=O)O)C(=O)O`, the activity change, negative = inhibition is 4.84% [at 0.59 µM] (inactive).

In the case of `O=C(CCCN1CCN(c2ccccn2)CC1)c1ccc(F)cc1`, the Potency result is “inactive”.

For `CC(=O)Nc1ccc(/C=N/NC(N)=S)cc1`, the Potency result is “inactive”. Same read-out and setting: then `Cc1ccc(C(C)C)cc2c(C)ccc1-2`, with “inactive”; and `CC1(C)CO[C@@H](CC(=O)O)CN1`, with “inactive”; and `CCC(=O)c1ccc(O)cc1`, with “inactive”. `CC(C)NC[C@H](O)c1ccc(O)c(O)c1`: the Potency entry is “inactive”.

Take `O=c1[nH]c(=O)c2[nH]c(=O)[nH]c2[nH]1`: the activity change, negative = inhibition is -2.36% [at 6.83 µM] (inactive). As for `C[C@H]1O[C@H](O[C@H]2[C@H](O)[C@@H](O)[C@@H](O[C@H]3[C@H](O)[C@@H](O)[C@H](O)O[C@@H]3CO)O[C@@H]2CO)[C@H](O)[C@@H](O)[C@@H]1N[C@H]1C=C(CO)[C@@H](O)[C@H](O)[C@H]1O`, the Potency result is “inactive”.

Take `Cc1cc(O)cc2c1O[C@](C)(CCC[C@H](C)CCC[C@H](C)CCCC(C)C)CC2`: the Potency entry was “inactive”. For the molecule `COC(=O)C1=C(C)NC(C)=C(C(=O)OC)C1c1ccccc1[N+](=O)[O-]`, the Potency entry is “inactive”. As for `CN1[C@@H]2CC(OC(=O)[C@H](CO)c3ccccc3)C[C@H]1[C@@H]1O[C@@H]12` (some centres undefined), the Potency entry is “inactive”. On the same count and under the same terms, to `O=C(Oc1ccccc1C(=O)O)c1ccccc1O` belongs “inactive”. Still for that read-out and setting: to `CC1(C)Oc2ccc(C#N)cc2[C@@H](N2CCCC2=O)[C@@H]1O` belongs “inactive”; to `CC(C)(C)C(=O)C(Oc1ccc(Cl)cc1)n1ccnc1` (centres undefined), “inactive”. Turning to `NC(CSCC(=O)O)C(=O)O` (centres undefined), the Potency result was “inactive”.

As for `C[C@H]1O[C@@H](n2cc(F)c(=O)[nH]c2=O)[C@H](O)[C@@H]1O`, the Potency entry was “inactive”.

Regarding `Cc1cccc(Nc2cc(Cl)nc(SCC(=O)O)n2)c1C`, the Potency result is “inactive”. On the same count and under the same terms, then `c1ccc2c(CC3=NCCN3)cccc2c1`, with “inactive”; and `OCC(CO)N[C@H]1C[C@](O)(CO)[C@@H](O)[C@H](O)[C@H]1O`, with “inactive”.

Take `Oc1cn2c(n1)Nc1ccc(Cl)c(Cl)c1C2`: the Potency entry was “inactive”. The same measure, in the same setting: then `O=c1cc[nH]c(=S)[nH]1`, with “inactive”.
